{"source": "PubChem BioAssay AID652067", "about": "(The Scripps Research Institute Molecular Screening Center, 2013)", "note": "In all, about 370,000 compounds went through this assay and about 5,400 (1.5%) were called active. This is one part of a sample in which actives are shown more often than they occur. Unmarked numbers belong to inactive results.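 Rule for the calls: active = activation above the mean of all tested compounds plus 3 SD (cut at about 5.5% in these data); inactive = the rest.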"}
{"tested_on": "DAF-12 nuclear receptor (Haemonchus contortus)", "experiment": "H. contortus DAF-12 nuclear receptor activators, primary screen, cell-based, luminescence, HEK293, lit1-tk-luc reporter (AID 652067);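 note: 100% = response to 3 µM Δ7-dafachronic acid high control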", "conditions": "HEK293 hcDAF-12 lit1-tk-luc reporter, at 6.8 µM, active compounds read high, 0% DMSO, 100% Δ7-dafachronic acid"}
{"smiles": "COc1ccc(CNC(=O)COc2ccccc2C(=O)c2cnn(-c3ccccc3)c2)cc1OC", "activation": "3.06%"}
{"smiles": "O=C(O)c1ccccc1-c1ccccc1C(=O)NCCc1ccccc1", "activation": "-1.14%"}
{"smiles": "Nn1c(SCC(=O)Nc2cccc3ccccc23)nnc1-c1cc(-c2ccc(F)cc2)n[nH]1", "activation": "-1.52%"}
{"smiles": "O=S(=O)(c1cccs1)N1CCCc2nc(-c3ccc(Br)cc3)ccc21", "activation": "-0.17%"}
{"smiles": "O=C(CSc1nnc(COc2ccccc2)n1-c1ccc(Cl)cc1)Nc1ccc2c(c1)OCO2", "activation": "-0.19%"}
{"smiles": "CN1C(=O)C(Br)(Br)CC1c1cccnc1", "note": "(stereo not given)", "activation": "0.36%"}
{"smiles": "Cn1nc(-c2ccccc2)c(CSc2cccc(Cl)c2)c1Cl", "activation": "-1.8%"}
{"smiles": "CC(C)Cn1c(CCC(=O)O)ccc1-c1cccs1", "activation": "-0.34%"}
{"smiles": "COc1ccc(OCc2cc(C(=O)NCC3(C)COC3)no2)c(Cl)c1", "activation": "1.3%"}
{"smiles": "COc1ccc(Cn2cc(COC(=O)N(C)Cc3ccccc3)nn2)cc1", "activation": "-0.59%"}
{"smiles": "CC(=O)Nc1ccc(-c2nc3ccccc3o2)cc1", "activation": "6.08% (active)"}
{"smiles": "CCCc1cc(C(=O)Nc2ccc(Cl)cn2)cs1", "activation": "7.31% (active)"}
{"smiles": "O=C(Nc1cccc(Cl)c1)OC1CC2CC1[C@H]1CCCCN1[C@H]2Cc1ccccc1", "note": "(stereo not given in full)", "activation": "-1.09%"}
{"smiles": "N/C(=N\\OC(=O)Cc1ccc([N+](=O)[O-])cc1)c1ccccn1", "activation": "1.92%"}
{"smiles": "COP(=O)(O)CNC(=O)OCc1ccccc1", "activation": "-1.19%"}
{"smiles": "Cc1ccc(N2C(=O)C(NC(=O)c3c(F)cccc3F)(C(F)(F)F)C3=C2CC(C)(C)CC3=O)cc1", "note": "(stereo not given)", "activation": "-1.79%"}
{"smiles": "C/C(=N\\NC(=S)NC1CCCCC1)c1ccc(C)o1", "activation": "-1.13%"}
{"smiles": "COC(=O)[C@]12C[C@H](CC(=O)N3CCOCC3)C(=O)N(Cc3ccc(Cl)cc3Cl)C1=C[C@H](COCc1ccccc1)O[C@@H]2C", "activation": "-3.03%"}
{"smiles": "Brc1ccc(COCCc2cn(Cc3ccccc3)c3ccccc23)cc1", "activation": "-0.22%"}
{"smiles": "O=C(NC1=CC(=O)c2ccccc2C1=O)c1ccccc1", "activation": "-0.21%"}
{"smiles": "N#Cc1ccsc1NC(=O)CN1CCCCC1", "activation": "-2.18%"}
{"smiles": "Cc1ccc(C2=CCN(C)C(=O)N2c2ccc(Cl)cc2)cc1", "activation": "-0.28%"}
{"smiles": "COc1ccc(-c2cc(-c3nnc(SCC(=O)Nc4cccc5ccccc45)n3N)[nH]n2)cc1", "activation": "0.47%"}
{"smiles": "Cc1ccc(-n2nc3c(c2NC(=O)CCC2CCCCC2)CS(=O)C3)cc1", "note": "(stereo not given)", "activation": "1.64%"}
{"smiles": "CCOC(=O)C1CCN(C(=O)CSc2cc(=O)n(C)c3ccccc23)CC1", "activation": "5.88% (active)"}
{"smiles": "COc1ccc(SSc2ccc(OC)cc2C(=O)O)c(C(=O)O)c1", "activation": "0.58%"}
{"smiles": "O=C(Cn1c(-c2ccc(Cl)cc2)noc1=O)N1CCN(c2ccccc2F)CC1", "activation": "-0.55%"}
{"smiles": "O=C(CCOc1ccccc1)NCc1ccccc1", "activation": "0.79%"}
{"smiles": "O=C(C(=O)N1CCC(CNC(=O)c2cccnc2Cl)CC1)c1cccs1", "activation": "-0.06%"}
{"smiles": "Clc1ccccc1-c1cc(COc2ccc3ccccc3c2)no1", "activation": "-2.26%"}
{"smiles": "O=C(CNC(=O)c1ccc2ccccc2c1)Nc1ncccc1O", "activation": "0.18%"}
{"smiles": "O=C(NC1CCC1)c1ccc(C#CC2CC2)cn1", "activation": "1.58%"}
{"smiles": "NS(=O)(=O)c1ccc2nc(NC(=O)CS(=O)(=O)c3ccc(F)cc3)sc2c1", "activation": "9.74% (active)"}
{"smiles": "O=C(N=C1SC2CS(=O)(=O)CC2N1c1cc(Cl)ccc1Cl)C1CC1", "note": "(stereo not given)", "activation": "-1%"}
{"smiles": "O=C(OCC(=O)c1c[nH]c2ccccc12)c1cccc(O)c1", "activation": "8.68% (active)"}
{"smiles": "C=CCN1[C@H](CC(C)C)COc2cccc(N3CCCC3)c2S1(=O)=O", "activation": "1.33%"}
{"smiles": "O=C(NCc1ccccc1)[C@@H]1CCCN1C(=O)[C@@H](NS(=O)(=O)c1ccc(F)cc1F)C1CCCCC1", "activation": "-1.11%"}
{"smiles": "Fc1ccccc1/C=N/Nc1cc(N2CCCCC2)ncn1", "activation": "5.99% (active)"}
{"smiles": "O=S1(=O)c2ccc(Br)cc2-n2nncc2CN1Cc1cccc(Cl)c1", "activation": "0.57%"}
{"smiles": "CN(Cc1ccc(C(F)(F)F)cc1)C(=O)[C@H]1O[C@@H](n2cnc3c(N)ncnc32)[C@H](O)[C@@H]1O", "activation": "-3.28%"}
{"smiles": "N#Cc1ccc(C2N=C(c3ccccc3)NO2)cc1", "note": "(stereo not given)", "activation": "5.73% (active)"}
{"smiles": "CCOC(=O)CNC(=O)N(C)[C@H]1C[C@H]2c3[nH]c4c(-c5ccc6c(c5)OCO6)cccc4c3CCN2C(=O)[C@H]1[C@H](C)O", "activation": "-1.87%"}
{"smiles": "CC(C#N)OC(=O)c1cccnc1SCC(=O)Nc1ccc2c(c1)OCO2", "note": "(stereo not given)", "activation": "7.41% (active)"}
{"smiles": "O=C(Cc1ccccc1)Nc1ccc(C(=O)Nc2ccccc2C(=O)O)cc1", "activation": "0.4%"}
{"smiles": "CCOC(=O)N1CCN(C(=O)C[C@H]2C[C@@]3(C(=O)OC)C(=C[C@H](C4CCCC4)O[C@@H]3C)N(Cc3ccccc3)C2=O)CC1", "activation": "-0.64%"}
{"smiles": "CC(C)(C)c1ccc(CSc2nnc(-c3cccs3)o2)cc1", "activation": "1.61%"}
{"smiles": "c1ccc(Cc2c(-c3ccco3)nc3c4ccccc4ccn23)cc1", "activation": "12% (active)"}
{"smiles": "COc1ccccc1NC(=O)c1c(Br)cnn1C", "activation": "-1.66%"}
{"smiles": "CSc1ccc(Oc2cccc3c2S(=O)(=O)N([C@H](C)c2ccccc2)C[C@@H](COCc2ccccc2)O3)cc1C", "activation": "0.01%"}
{"smiles": "COc1ccc(C(=O)OCCN2CCN(C3CN(Cc4cn(Cc5ccccc5F)nn4)S(=O)(=O)C3)CC2)cc1OC", "note": "(stereo not given)", "activation": "-3.13%"}
{"smiles": "CCOC(=O)c1cc2n(c1N)-c1ccccc1C2=O", "activation": "6.53% (active)"}
{"smiles": "CCCCCN1CCCCC(NC(=O)C(C)CCC)C1=O", "note": "(stereo not given)", "activation": "0.16%"}
{"smiles": "Cc1csc(SCC(=O)Nc2sccc2C#N)n1", "activation": "6.55% (active)"}
{"smiles": "Cc1ccc(-c2c3c(=O)n(C)c(=O)n(C)c3cn2-n2cnnc2)cc1", "activation": "2.64%"}
{"smiles": "O=C(/C=C/c1ccccc1[N+](=O)[O-])OCC(=O)N1CCCC1", "activation": "3.54%"}
{"smiles": "O=C(COC(=O)c1ccccn1)NNC(=O)c1ccc(Br)cc1", "activation": "-2.22%"}
{"smiles": "O=C(Oc1ccc([N+](=O)[O-])cc1)c1ccc2ccccc2n1", "activation": "8.61% (active)"}
{"smiles": "CCC(c1ccc(NC(=O)OC(C)(C)C)cc1)c1cc(OC)cc(OC)c1", "note": "(stereo not given)", "activation": "-1.61%"}
{"smiles": "O=C(CN1C(=O)NC2(CCc3ccccc32)C1=O)NC1CCCCC1", "note": "(stereo not given)", "activation": "2.74%"}
{"smiles": "Fc1ccc(-c2ccc(CNCc3ccccn3)o2)cc1Cl", "activation": "0.05%"}
